# Screens (PubChem)
# GASC-1 inh: inhibitors of GASC-1 histone demethylase, primary screen, biochemical, fluorescence, DELFIA europium. inhibition, % at 2.35 µM. Lysine-specific demethylase 4C (Homo sapiens), Q9H3R0. 0.069% of 330,000 active. GST-JMJD2C(1-420) H3K9me3 demethylation. AID 2099, 2009;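 active means more than half of a compound's replicate wells show inhibition beyond 50%, single wells judged on their own value; inconclusive means some, but no more than half, of replicates pass 50% inhibition; inactive means no replicate passes 50% inhibition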;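 further: signal counts dimethyl H3K9 product captured on neutravidin plate; 0% = median of DMSO wells and 100% = 0.3 times that DMSO median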
# Target sequence (Q9H3R0 1-420 limits assumed): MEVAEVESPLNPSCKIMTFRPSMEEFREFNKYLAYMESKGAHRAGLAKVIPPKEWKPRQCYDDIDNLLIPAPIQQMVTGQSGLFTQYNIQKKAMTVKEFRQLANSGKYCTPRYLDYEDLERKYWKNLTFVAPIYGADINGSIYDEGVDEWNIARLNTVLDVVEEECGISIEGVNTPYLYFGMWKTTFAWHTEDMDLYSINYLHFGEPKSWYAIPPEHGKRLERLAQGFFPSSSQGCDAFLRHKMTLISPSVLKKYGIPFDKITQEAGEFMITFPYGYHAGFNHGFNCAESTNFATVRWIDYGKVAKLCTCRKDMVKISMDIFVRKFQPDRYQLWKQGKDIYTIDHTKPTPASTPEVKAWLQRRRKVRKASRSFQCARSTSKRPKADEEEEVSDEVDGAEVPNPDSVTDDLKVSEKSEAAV
# ALR inh: inhibitors of human ALR sulfhydryl oxidase, primary screen, biochemical, H2O2 detection, HRP-luminol luminescence, single point; 3.8% of 290,000 active; purified ALR, DTT oxidation; AID 485317, 2010; inhibition, % (test concentration not listed);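 active means mean replicate inhibition above about 79%, with every replicate also reaching it, limit read from the data; inconclusive means only one of the two criteria met; inactive means mean below limit and not every replicate reaching it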
# Target sequence (P55789 whole entry, looked up): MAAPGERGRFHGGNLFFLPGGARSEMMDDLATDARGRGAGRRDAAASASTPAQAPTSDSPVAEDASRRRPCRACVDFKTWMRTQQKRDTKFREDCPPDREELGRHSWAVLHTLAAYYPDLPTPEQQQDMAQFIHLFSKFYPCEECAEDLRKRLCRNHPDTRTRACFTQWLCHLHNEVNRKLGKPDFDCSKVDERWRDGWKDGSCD
# Granule exo inh: LAMP-1 surface exposure blockers, TALL-104 cells – cell-based, flow cytometry, MLPCN library, primary screen; TALL-104 LAMP-1 surface exposure; cells stimulated with thapsigargin and PMA; inhibition, % at 10 µM; 0.66% of 360,000 active; AID 651702, 2012;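 active means inhibition above about 55%, limit read from the data; inconclusive means no clear call, values can overlap the other calls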
# MIN6 prolif: inducers of MIN6 beta-cell proliferation, primary screen, ATP luminescence, uHTS; MIN6 cells proliferation, ATPlite luminescence, 48 h; cells starved in 0.2% serum; 100% = growth in 10% serum; 0.29% of 330,000 active; AID 2380, 2010; proliferation, % at 10 µM;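 active means compounds whose signal lies at least 3.5 SD above the mean of all wells on their plate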;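 further: 0% = DMSO-treated cells in low-serum medium and 100% = 10% serum control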
# SMARCA2 act: SMARCA2 (BRM) function activators, primary screen, cell-based, luminescence, high throughput; MG213 cells, MMTV-luciferase reporter, dexamethasone, overnight; activation, % at 9.1 µM; 1% of 370,000 active; AID 652017, 2013; in the data active means activation above about 7.8%;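 further: 0% = vehicle wells and 100% = reference activator wells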
# PfM18AAP inh: PfM18AAP inhibitors, malaria aminopeptidase, primary screen, biochemical, QFRET, recombinant enzyme. M18 aspartyl aminopeptidase (Plasmodium falciparum 3D7). H-Glu-NHMec fluorogenic cleavage. inhibition, % at 7.35 µM. 1.2% of 290,000 active;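 active means inhibition above the campaign mean inhibition over all tested compounds plus 3 SD, cut at about 28% in these data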;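 further: 0% = plate median of test compound wells and 100% = 2 mM ZnCl2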
# SMARCA2 conf: SMARCA2 (BRM) function activators, confirmation, cell-based, luminescence, triplicate; 30% of 3,500 active; shares compounds with SMARCA2 act; MG213 cells, MMTV-luciferase with dexamethasone, overnight; MG213 cells expressing E1A, Rb sequestered; DMSO wells 0%, reference activator 100%; activation, % at 9.1 µM;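 active means activation above its plate's cutoff, the mean activation of tested wells plus 3 SD, cut at about 7.9% in these data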
# GAL4-VP16 Luc: GAL4-VP16 luciferase reporter activation, counter-screen for SMARCA2 (BRM) activator project, cell-based, pG5luc, luminescence, high throughput. shares compounds with SMARCA2 act. HEK293 GAL4-VP16 pG5luc reporter; scaled: DMSO wells 0%, SAHA wells 100%. activation, % at 9.1 µM. 41% of 3,500 active. AID 686939, 2013;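 active means activation above the solvent-only control well mean plus 3 SD, averaged across control plates, cut at about 5.2% in these data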
# Numbers without * were called inactive; ? = inconclusive; / = no result given; ! = repeats disagree. Rows were chosen to be rich in hits. Some 5.4% of all compounds tested hit in one or more screens of this group.
SMILES,GASC-1 inh,ALR inh,Granule exo inh,MIN6 prolif,SMARCA2 act,PfM18AAP inh,SMARCA2 conf,GAL4-VP16 Luc
O=C(Nc1cccc(F)c1)c1ccccc1-c1ccccc1,1.4,-0.5,-9.8,0.0,9.0*,-2.6,-0.2,-1.1
CC(C)c1ccc(/C=N/NC(=O)c2c(Cl)cnn2C)cc1,2.0,4.9,1.6,0.0,10.8*,-12.3,15.5*,3.6
CC(=O)C1=C(C)NC(SCC(=O)c2ccc(Cl)c(Cl)c2)=C(C#N)C1c1ccco1 (stereo unspecified),-15.0,-32.1,6.5,-4.3,8.6*,3.4,-5.2,-0.4
CCCOC(=O)C1=C(C)N(C)C(=O)NC1c1cc2c(cc1[N+](=O)[O-])OCO2 (stereo unspecified),4.5,11.8,-1.0,0.7,2.0,8.8,/,/
COc1ccc(C(=O)Nc2ccc(Cl)c(S(=O)(=O)N3CCOCC3)c2)cc1,8.3,-1.2,2.3,-2.8,-4.6,/,/,/
O=C(CSc1ncn[nH]1)c1ccc2c(c1)OCO2,-1.8,20.4,0.4,-2.2,8.6*,23.5,1.4,1.3
COc1ccc(C)cc1-n1cnnn1,19.2,-3.1,-0.7,1.7,8.1*,-3.6,-0.2,2.0
COC(=O)C1CN(Cc2ccccc2)CCS(=O)(=O)N1Cc1cn(Cc2ccc(Cl)cc2)nn1 (stereo unspecified),/,/,/,/,-5.2,/,/,/
COC(=O)/C(=C1/Oc2cc(C)oc(=O)c2S1)C(F)(F)F,-9.0,16.1,2.7,-6.7,9.1*,10.3,-15.7,2.7
O=C(O)CSCC(=O)Nc1cc(C(F)(F)F)ccc1Cl,5.8,-16.3,0.0,-2.4,-0.6,3.3,/,/
COC(=O)C1=C(C)N(Cc2ccccc2C(F)(F)F)C(=NCc2ccccc2)NC1c1ccc(F)cc1 (stereo unspecified),/,/,/,/,0.4,/,/,/
COC(=O)[C@]12C[C@H](CC(=O)N3CCC(c4ccccc4)CC3)C(=O)N(Cc3ccc(Cl)cc3Cl)C1=C[C@H](C1CCCC1)O[C@@H]2C,/,/,/,/,-1.9,/,/,/
NS(=O)(=O)c1ccc(CCNC(=O)c2ccc3c(c2)N(Cc2ccccc2)CCS3)cc1,7.8,18.0,-8.0,-0.2,2.0,2.7,/,/
Cc1ccc2nc(-c3ccccc3)cn2c1,-9.9,37.9,-3.0,-6.0,-7.3,-12.4,/,/
Fc1cccc2sc(N3CCCCC3)nc12,-4.3,-4.3,-2.1,-0.6,6.5,8.2,/,/
COc1ccc(-c2cc(C(F)(F)F)nc(-n3cc(Cl)cn3)n2)cc1,10.1,3.0,1.0,-4.5,8.5*,13.0,1.6,-0.1
O=C(Nc1ccc(NC(=O)c2ccco2)nc1)c1cccc(F)c1,-0.8,-4.0,3.6,-3.4,0.9,-4.5,/,/
Cc1ccc(SCC(=O)NC2CC3CCC(C2)N3C)cc1 (stereo unspecified),-0.3,/,1.2,2.6,-4.0,3.5,/,/
CN1[C@H](Cc2ccccc2)COc2cc(N3CCSCC3)ccc2S1(=O)=O,/,/,/,/,-4.8,/,/,/
O=C(CC(=O)c1ccccc1)Nc1ccccn1,20.2,-0.9,-0.4,-1.9,13.0*,-15.7,7.1,9.2*
CC(C)n1cnc2cc(NC(=O)c3ccco3)ccc21,-14.3,-7.6,?,-4.0,9.6*,-3.5,13.1*,9.6*
O=c1oc(-c2ccc(O)c(O)c2)cc2cccc(O)c12,/,/,-3.2,-3.9,8.5*,/,8.1*,13.0*
CCN=c1sc(C(=O)OC)cc(=O)n1CC,-18.1,-18.2,-3.1,1.1,10.6*,-1.5,8.6*,1.1
C=CCSc1nnc(NC(=O)C2=COCCO2)s1,-7.2,3.5,1.7,-5.2,8.0*,/,8.2*,10.6*
CC1CCCCN1C(=O)CSc1nnc(-c2ccccc2O)o1 (stereo unspecified),10.7,10.7,2.0,0.0,8.9*,6.6,1.7,10.1*
SMILES,GASC-1 inh,ALR inh,Granule exo inh,MIN6 prolif,SMARCA2 act,PfM18AAP inh,SMARCA2 conf,GAL4-VP16 Luc
COc1cccc(-c2cnc3c(NC(C)=O)cc(-c4cc(OC)c(OC)c(OC)c4)cn23)c1,/,/,-1.2,/,-2.1,/,/,/
CC1CN(S(=O)(=O)c2cccc(C(=O)NN3CCN(C)CC3)c2)CC(C)O1 (stereo unspecified),-3.2,8.2,-4.1,0.7,9.1*,-9.5,0.6,0.8
Cc1ccc(C)c(OCC(=O)O/N=C(\N)c2ccccn2)c1,/,5.2,-0.2,-0.5,9.2*,2.9,4.0,8.2*
COc1ccc(C(=O)NCCCN2CCCC2=O)cc1,-0.4,-2.9,0.2,-0.4,8.0*,4.5,-0.8,0.1
Cc1ccc(NC(=O)c2cc3ccccc3oc2=O)cc1S(=O)(=O)N(C)C,-38.6,-1.0,-4.1,-2.6,/,-15.0,/,/
CCC[C@@H](/C=C/C(=O)OC(C)(C)C)Sc1ccc(OC)cc1,/,/,/,/,0.0,/,/,/
O=C(NCCN1CCC(Cc2ccccc2)CC1)C1CCCN(S(=O)(=O)c2ccc(Br)s2)C1 (stereo unspecified),/,/,/,/,-6.4,/,/,/
CNC(=S)Nc1ccc(Br)cc1,-2.1,/,-6.0,-0.6,-0.6,16.3,/,/
CC(=O)/C(=N/Nc1ccccc1C)N1CCOCC1,-7.7,0.1,-1.0,5.0,2.7,0.8,/,/
CCOC(=O)[C@]12CCC=C1N(Cc1ccc3c(c1)OCO3)C(=O)[C@H](CC(=O)NCCC(C)C)C2,/,/,-5.9,/,5.4,/,/,/
Cc1cc(C(=O)CSc2nnc(N)s2)c(C)n1Cc1ccco1,-6.4,7.7,1.8,-5.3,11.5*,-6.1,5.2,4.8
CCn1c(SCC(=O)Nc2ccc(C(=O)OC)cc2)nc2cccnc21,5.7,-8.3,1.5,-1.3,3.7,-5.9,/,/
